# Data from PubChem BioAssay AID1578 (Sanford-Burnham Center for Chemical Genomics, 2009).
# In all, about 290,000 compounds went through this assay and about 3,000 (1%) were called active. No stated cut-off is given here; in the data, active means inhibition mostly above about 36% (no sharp cut-off); inactive means mostly below about 34%. This excerpt belongs to a sample that is enriched for actives.
# Experiment: NOD1 signaling inhibitors, primary screen, cell-based, luminescence, uHTS (AID 1578);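 further: HEK-293T reporter cells stimulated with the NOD1 agonist gamma-tri-DAP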
# Settings: NOD1-driven NF-kB luciferase reporter cells, at 4 µM, active compounds read high
row,Structure (SMILES),inhibition
1,CCOc1cc2c(cc1OCC)-n1cccc1C(c1ccc(OC)cc1)NC2 (centres undefined),-5.9% (inactive)
2,O=[N+]([O-])c1ccc(N2CCNCC2)cc1N1CCCCCC1,-7.5% (inactive)
3,CCOC(=O)CNC(=S)N1CC2C[C@@H](C1)Cn1c2cccc1=O,0.7% (inactive)
4,CCOC(=O)c1ccc(NC(=O)c2c(O)[nH]c(=O)[nH]c2=O)cc1,-19% (inactive)
5,COc1cc(C(=O)N/N=C/C23CC[C@@H](O)CC2(O)CC[C@@H]2[C@@H]3CCC3(C)C(C4=CC(=O)OC4)CCC23O)ccc1O (some centres undefined),-5.4% (inactive)
6,Cc1cc(N2CCCC2)ccc1C=C(C#N)C#N,-24.7% (inactive)
7,CCC(=NCCCn1ccnc1)c1c(O)n(-c2ccc(OC)cc2)c(=O)[nH]c1=O,-8.6% (inactive)
8,CCCCCn1c(=O)c(C(=O)Nc2ccccc2)c(O)c2ccccc21,-20.5% (inactive)
9,CCN(CC)S(=O)(=O)c1ccc(C(=O)NC2CN3CCC2CC3)cc1 (centres undefined),7.1% (inactive)
10,CC(C)(C)C(=O)c1cn(CC(=O)NCc2ccco2)c2ccccc12,-39.1% (inactive)
11,Oc1cccc(/C=N/NP(=S)(c2ccccc2)c2ccccc2)c1,-0.8% (inactive)
12,C[C@H]1C[C@@H](C)C(=O)[C@@H]([C@H](O)CC2CC(=O)NC(=O)C2)C1,88% (active)
13,Cc1ccc(-c2cc(-c3ccc(C)cc3)[n+](C)o2)cc1,26.6% (inactive)
14,Cc1nn(-c2ccccc2)c2c1CC1(C(=O)N(C)C(=O)N(C)C1=O)C1CCCCN21 (centres undefined),-10.6% (inactive)
15,O=[N+]([O-])c1ccc(C2[C@H]3C(c4ccccc4)=NC4(CCCC4)N23)cc1 (some centres undefined),-19.9% (inactive)
16,COC(=O)c1c(C)n(Cc2ccc3c(c2)OCO3)c2ccc(O)cc12,48.3% (active)
17,CC(=O)OC(C)(C)/C=C/C(=O)[C@](C)(O)[C@H]1[C@H](O)C[C@@]2(C)[C@@H]3CC=C4[C@H](C[C@H](O)C(=O)C4(C)C)[C@]3(C)C(=O)C[C@]12C,92.6% (active)
18,COCc1ccc(CN2CCCC(C(=O)c3sccc3C)C2)o1 (centres undefined),-44.8% (inactive)
19,CCCCn1c(=O)c(C(=O)Nc2ccccc2)c(O)c2ccccc21,14.3% (inactive)
20,Cc1ccsc1C(=O)C1CCCN(Cc2cnc(N3CCCC3)s2)C1 (centres undefined),11.2% (inactive)
21,Cc1ccsc1C(=O)C1CCCN(Cc2cnc(N3CCOCC3)s2)C1 (centres undefined),46.6% (active)
22,Cc1ccc(N2CCN(CCc3ccccc3)CC2)cc1,10.7% (inactive)
23,O=c1cccc2n1CC1CC2CN(Cc2cccc(Cl)c2Cl)C1 (centres undefined),63.8% (active)
24,CCCCCCNC(=O)N[C@@H](Cc1ccc(O)cc1)C(=O)NCCC[C@H]1CN2C(=NC[C@H]2C)N1CC1CCC1,2.9% (inactive)
